Among the data in PubChem BioAssay (NCATS) are Potency and viability (% of control) values, retold here.

SMILES strings stand for the structures. Where “and” joins values, the source holds several entries; their conditions need not be identical. Equal entries are not always repeated. Inconclusive results are not listed. A call without a number means that no potency is given here. A number with no mark means an inactive call. Calls of active or inactive are those of the source. Calls follow the shape of the dose curve; as a rule, active = well fitted cell-killing curve with a large enough effect; inconclusive = small, poorly fitted or top-dose-only effect, or effect the other way; inactive = no such curve, though single readings can be large or run the other way.
Potency is read from the fitted curve at half-maximal effect.

A short description of the assay: Viability qHTS for spleen associated tyrosine kinase inhibitor (SYKi) naive MV4-11 cells (AID 1963823). Also: nearly all actives have a fitted effect of over 40% in size. To be noted: MV4-11 AML viability, CellTiter-Glo luminescence, 72 h; series mostly up to 45 µM. The source says:
Department of Medicine, Hematology/Oncology
University Hospital Frankfurt, Germany.
Trials have shown promising clinical activity of the selective SYK inhibitor entospletinib in patients with high expressing HOXA9/MEIS1 acute leukemias. As the development of resistance mechanisms is a common problem in the use of targeted drugs, we performed a chemical library screen to identify drug sensitivities in SYK inhibitor resistant AML cells. […] Glucocorticoids are potent immunosuppressants which work in part by inhibiting the transcription of cytokine genes.
Described herein is a viability screen to look for activity in the SYK inhibitor naive cell line against four NCATS compound libraries (MIPE 5.0, NPC, NPACT, and Kinase) totaling 11372 compounds. Active hits were reacquired for confirmation and further secondary assay testing.
SEQUENCE No. (e.g., 1, 2, 3, etc.); […] (e.g., Cells, Incubation, Reagent, etc.); VALUE; DESCRIPTION.
1; Media; 2uL; white, solid-bottom Corning assay plate.
2; Compounds; 23nL; Echo acoustic dispenser.
3; Cell; 5uL; 500 cells per well.
4: Incubation; 72hr; 37 C, 5% CO2, 95% humidity.
5; Reagent; 3uL; CellTiter-Glo reagent (Promega).
6; Incubation; 10min; room temperature.
7; Detection; Luminescence; ViewLux plate reader (PerkinElmer).
NOTES (numbers refer to Sequence numbers above
1. Quantitative high-throughput screening (qHTS) of small molecule compounds was conducted on naive SYKi MV4-11 cell line.
2. Twenty-three nanoliter of small molecule compounds were added to each assay plates using the Echo acoustic dispenser (Beckman Coulter).
3. Cells were seeded into the assay plates at a final density of 500 cells in 5uL of media per well using the Multi-drop Combi dispenser.
4. Plates were covered with stainless steel gasketed lids and incubated for 72 hours at standard cell culture conditions.
5. Viability was assessed by adding 3uL of CellTiter-Glo detection reagent (Promega).
6. Plates were covered with gasket lids and incubated for 10 minutes at room temperature.
7. Luminescence was measured on a ViewLux plate reader (PerkinElmer).
In the case of `COc1cc(CCc2ccc(OCC=C(C)C)cc2)cc(OC)c1OC`, the Potency is 14.3 µM (active).
`C/C=C1/[C@H](O[C@@H]2O[C@H](CO)[C@@H](O)[C@H](O)[C@H]2O)OC=C(C(=O)OC)[C@H]1CC(=O)OCCc1ccc(OC(=O)C[C@@H]2C(C(=O)OC)=CO[C@@H](O[C@@H]3O[C@H](CO)[C@@H](O)[C@H](O)[C@H]3O)/C2=C/C)cc1`: the viability (% of control) was 67.3% [at 9.25 µM].
With `O=C(O)C(Cc1cc(I)c(O)c(I)c1)c1ccccc1` (stereo not given), the Potency entry was “inactive”.
For `CC(C)=CCC/C(C)=C/Cc1ccc(O)c(C2OC(=O)c3cc(C(=O)O)cc(O)c32)c1O` (stereo not given), the Potency entry is “inactive”.
The same measure, in the same setting: to `O=C(O)C1CCC1` belongs “inactive”.
Same read-out and setting: to `CC[C@@]1(c2ccccc2)NC(=O)N(C)C1=O` belongs “inactive”.
Still for that read-out and setting: to `CN1CCN(CCOc2cc(OC3CCOCC3)c3c(Nc4c(Cl)ccc5c4OCO5)ncnc3c2)CC1` belongs 6.51 µM (active) and 5.9 µM (active); to `O=C(O)c1ccc2c(c1)nc(Nc1cccc(Cl)c1)c1ccncc12`, 1.84 µM (active) and 1.32 µM (active).
As for `COc1ccc(CN(CCN(C)C)c2ncccn2)cc1`, the Potency result was “inactive”.
The same measure, in the same setting: as for `C/C(=C\CCC(C)(O)c1ccc(C)cc1)C(=O)O` (stereo not given), the entry is “inactive”; as for `Cc1n[nH]c(C)c1Cc1sc2c(c1C(=O)N1C[C@H](O)CO1)c(=O)n(C)c(=O)n2CC(C)C`, “inactive”; as for `CN(C)CCCNc1nc(CN2CCN(C(c3ccc(Cl)cc3)c3ccc(Cl)cc3)CC2)nc2ccccc12`, 2.06 µM (active).
On the same count and under the same terms, as for `CC[C@H]1OC(=O)[C@H](C)[C@@H](O[C@H]2C[C@@](C)(OC)[C@@H](O)[C@H](C)O2)C(C)[C@@H](O[C@@H]2O[C@H](C)C[C@H](N(C)C)[C@H]2O)[C@](C)(O)C[C@@H](C)CN(C)[C@H](C)[C@@H](O)[C@]1(C)O` (stereo not given in full), the entry is “inactive”.
For the compound `CC(CCC1(O)OC2CC3C4CCC5CC(O[C@@H]6O[C@H](CO)[C@@H](O)[C@H](O)[C@H]6O[C@@H]6OC[C@@H](O)[C@H](O)[C@H]6O)C(O)CC5(C)C4CCC3(C)C2C1C)CO[C@@H]1O[C@H](CO)[C@@H](O)[C@H](O)[C@H]1O` (stereo not given in full), the viability (% of control) was 83.1% [at 9.25 µM].
Consider `N#CCc1ccc(O)cc1O[C@@H]1O[C@H](CO)[C@@H](O)[C@H](O)[C@H]1O`, for which the Potency entry was “inactive”.
The same measure, in the same setting: to `Nc1nc2c(ncn2COC(CO)CO)c(=O)[nH]1` belongs “inactive”.
Turning to `C/C=C/C=C/[C@@H]1O[C@](O)([C@H](CC)C(=O)NC/C=C/C=C(\C)[C@@H](OC)[C@@H](C)[C@@H]2O[C@H](/C=C/C=C/C=C(\C)C(=O)c3c(O)ccn(C)c3=O)[C@H](O)[C@@H]2O)[C@H](O)[C@H](O)C1(C)C`, the viability (% of control) is 84.2% [at 9.25 µM].
Turning to `C[C@@H]1COCCN1c1cc(C2(S(C)(=O)=O)CC2)nc(-c2cccc3[nH]ccc23)n1`, the Potency is 0.58 µM (active).
The same measure, in the same setting: to `O=C(O)CCc1ccc(NCc2cccc3c2CCCN3CCOc2ccccc2)cc1F` belongs “inactive”; to `C[C@@H](OC[C@@]1(c2ccccc2)CC[C@]2(CCC(=O)N2)CN1)c1cc(C(F)(F)F)cc(C(F)(F)F)c1`, 7.42 µM (active); to `COc1cccc2c1C(=O)c1c(O)c3c(c(O)c1C2=O)C[C@@](O)(C(=O)CO)C[C@@H]3O[C@H]1C[C@H](N)[C@H](OC2CCCCO2)[C@H](C)O1` (stereo not given in full), 105 nM (active) and 74.2 nM (active).
As for `CN[C@@H]1[C@@H](O)[C@@H](O[C@@H]2[C@@H](O)[C@H](O[C@H]3O[C@@H]([C@@H](C)NC)CC[C@H]3N)[C@@H](N)C[C@H]2N)OC[C@]1(C)O`, the Potency result is “inactive”.
For the compound `CC(C)=CCC(O)[C@](C)(O)C1[C@H](O)C[C@@]2(C)C3CC=C4C(C[C@H](O)[C@@H](O[C@@H]5O[C@H](CO)[C@@H](O)[C@H](O)[C@H]5O)C4(C)C)[C@]3(C)C(=O)C[C@]12C` (stereo not given in full), the Potency entry is “inactive”.
The same measure, in the same setting: as for `CC(C)O[C@@H]1O[C@H](CO)[C@@H](O)[C@H](O)[C@H]1O`, the entry is “inactive”.
Same read-out and setting: as for `CC(C)n1nc(-c2ccc(NC(=O)Nc3cccc(C(F)(F)F)c3)cc2)c2c(N)ncnc21`, the entry is “inactive”; as for `CC1c2cccc(O)c2C(O)=C2C(=O)C3(O)C(O)=C(C(N)=O)C(=O)C(N(C)C)C3C(O)C21` (stereo not given), 20.9 µM (active); as for `O=C1CC2(CCCC2)CC(=O)N1`, “inactive”.
On the same count and under the same terms, to `C[C@@H]1O[C@@H](O[C@H]2[C@@H]3C=CO[C@@H](O[C@@H]4O[C@H](CO)[C@@H](O)[C@H](O)[C@H]4O)[C@@H]3[C@@]3(CO)O[C@@H]23)[C@H](O)[C@H](OC(=O)/C=C/c2ccc(O)cc2)[C@H]1OC(=O)/C=C/c1ccc(O)cc1` belongs “inactive”; to `O=C(N[C@H]1CCN(C(=O)c2cc(C(F)(F)F)cc(C(F)(F)F)c2)[C@H](Cc2ccc(Cl)cc2)C1)c1ccnc2ccccc12`, 8.93 µM (active).
Turning to `COC(=O)N(C)c1c(N)nc(-c2nn(Cc3ccccc3F)c3ncccc23)nc1N`, the Potency result was “inactive”.
Same read-out and setting: to `C=CC(=O)Nc1cc(Nc2nccc(-c3c[nH]c4ccccc34)n2)c(OC)cc1N(C)CCN(C)C` belongs 0.411 µM (active).
`CC1(C)C2CC(OC3OC(COC4OCC(O)(CO)C4O)C(O)C(O)C3O)C1(C)CC2O` (stereo not given): the Potency entry was “inactive”.
On the same count and under the same terms, to `COc1ccc(Cn2ccc3ccc(C(=O)NO)cc32)cc1` belongs 14.8 µM (active).
Same read-out and setting: as for `FC(F)(F)C(F)(F)C(F)(F)C(F)(F)C(F)(F)C(F)(F)C(F)(F)C(F)(F)Br`, the entry is “inactive”.
Still for that read-out and setting: to `CCOC(=N)c1nc2ccc3ncnc(Nc4cc(F)c(F)cc4Cl)c3c2s1` belongs 7.42 µM (active); to `CC1CC(O)C2(C)C(C(=O)O)=CCCC2C1(C)CCc1ccoc1` (stereo not given), “inactive”.
Consider `CC(=O)O[C@@]1(C)C[C@@H](O)[C@]2(O)C=CO[C@@H](O[C@@H]3O[C@H](CO)[C@@H](O)[C@H](O)[C@H]3O)[C@@H]21`, for which the Potency entry is “inactive”.
`CC(=O)OCC1=C[C@@H]2OC(=O)C3=CO[C@@H](O[C@@H]4O[C@H](CO)[C@@H](O)[C@H](O)[C@H]4O)[C@H]1[C@@H]32`: the Potency entry was “inactive”.
The same measure, in the same setting: as for `CC(C)(NS(=O)(=O)c1ccc2c(Cl)cnc(N=C(N)N)c2c1)C(=O)O`, the entry is “inactive”.
With `CC1(C)CC[C@@]2(C(=O)O[C@@H]3O[C@H](CO)[C@@H](O)[C@H](O)[C@H]3O)C(C1)C1=CCC3[C@@]4(C)CC[C@@H](O[C@@H]5O[C@H](C(=O)O)[C@@H](O[C@@H]6OC[C@@H](O)[C@H](O)[C@H]6O)[C@H](O[C@@H]6OC[C@](O)(CO)[C@H]6O)[C@H]5O)C(C)(C)C4CC[C@@]3(C)[C@]1(C)C[C@H]2O` (stereo not given in full), the viability (% of control) is 11.6% [at 9.25 µM].
